Test results as given in PubChem BioAssay AID1159580 (chemical genetic matrix, 2015).
Values joined by “and” are separate entries in the source; they are usually repeats but may differ in a detail not shown here. Equal values may be shown once. The campaign covered roughly 5,500 compounds. About 2,000 (36%) were called active. Another 18% or so got no clear call; they are omitted. Rule as the data show it: active = normalized growth mostly below about 0.91 (no sharp cut-off); inconclusive = no clear call, values can overlap the other calls; inactive = mostly above about 0.92. The list shows a part of the results.

Test: chemical genetic growth profiling, strain panel (AID 1159580);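 also: tested at 20 µM; growth read once vehicle control cultures reached saturation at 30 °C; 1 = growth at the plate median or of vehicle wells; lower values mean less growth of the strain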
Conditions: S. cerevisiae deletion strains, growth OD

Measured: normalized growth

COc1ccc2c(=O)c(CC(=O)O)coc2c1
inactive: locus YAL021C, strain ccr4, stronger effect = lower value 1.01 | locus YAL026C, strain drs2, stronger effect = lower value 0.984 | locus YAL030W, strain snc1, stronger effect = lower value 0.983 | locus YBL061C, strain skt5, stronger effect = lower value 0.989 | locus YBR009C, strain hhf1, stronger effect = lower value 0.987 | locus YBR021W, strain FUR4, stronger effect = lower value 1.02 | locus YBR023C, strain chs3, stronger effect = lower value 0.999 | locus YBR171W, strain sec66, stronger effect = lower value 0.956 | locus YBR229C, strain ROT2, stronger effect = lower value 1 | locus YBR231C, strain swc5, stronger effect = lower value 0.972 | locus YBR279W, strain paf1, stronger effect = lower value 0.997 | locus YCL011C, strain gbp2, stronger effect = lower value 0.995 | locus YCL016C, strain dcc1, stronger effect = lower value 1.04 | locus YCL029C, strain bik1, stronger effect = lower value 1 | locus YCL061C, strain MRC1, stronger effect = lower value 1 | locus YCL069W, strain vba3, stronger effect = lower value 0.975 | locus YCR088W, strain abp1, stronger effect = lower value 0.971 | locus YDL005C, strain med2, stronger effect = lower value 0.985 | locus YDL035C, strain GPR1, stronger effect = lower value 1.03 | locus YDL040C, strain nat1, stronger effect = lower value 0.979 | locus YDL074C, strain BRE1, stronger effect = lower value 1.05 | locus YDL101C, strain DUN1, stronger effect = lower value 0.987 | locus YDL134C, strain PPH21, stronger effect = lower value 1.01 | locus YDL185W, strain tfp1, stronger effect = lower value 0.984 | locus YDL192W, strain arf1, stronger effect = lower value 1.01 | locus YDR001C, strain nth1, stronger effect = lower value 0.995 | locus YDR069C, strain doa4, stronger effect = lower value 0.953 | locus YDR101C, strain arx1, stronger effect = lower value 1.04 | locus YDR137W, strain rgp1, stronger effect = lower value 1 | locus YDR159W, strain sac3, stronger effect = lower value 0.926 | locus YDR162C, strain NBP2, stronger effect = lower value 1.05 | locus YDR195W, strain ref2 0.964 | locus YDR297W, strain sur2, stronger effect = lower value 0.965 | locus YDR318W, strain mcm21, stronger effect = lower value 0.991 | locus YDR334W, strain swr1, stronger effect = lower value 0.968 | locus YDR335W, strain msn5, stronger effect = lower value 0.987 | locus YDR388W, stronger effect = lower value 1 | locus YDR392W, strain spt3, stronger effect = lower value 0.939 | locus YDR502C, strain sam2, stronger effect = lower value 0.991 | locus YEL003W, strain gim4, stronger effect = lower value 0.98 | locus YEL037C, strain rad23, stronger effect = lower value 0.977 | locus YEL061C, strain CIN8 (second series), stronger effect = lower value 0.973 | locus YEL061C, strain CIN8, stronger effect = lower value 1.01 | locus YER015W, strain faa2, stronger effect = lower value 0.976 | locus YER016W, strain bim1, stronger effect = lower value 0.986 | locus YER110C, stronger effect = lower value 0.976 | locus YER111C, strain swi4, stronger effect = lower value 0.981 | locus YER155C, strain BEM2 (second series), stronger effect = lower value 0.981 | locus YER155C, strain BEM2, stronger effect = lower value 0.989 | locus YER167W, strain BCK2, stronger effect = lower value 1.01 | locus YFR010W, strain ubp6, stronger effect = lower value 0.969 | locus YGL078C, strain dbp3, stronger effect = lower value 0.96 | locus YGL086W, strain mad1, stronger effect = lower value 1.02 | locus YGL167C, strain pmr1, stronger effect = lower value 0.992 | locus YGL173C, strain kem1, stronger effect = lower value 0.982 | locus YGL227W, strain vid30, stronger effect = lower value 0.984 | locus YGL240W, strain doc1, stronger effect = lower value 0.951 | locus YGL248W, strain PDE1, stronger effect = lower value 1.01 | locus YGL253W, strain hxk2, stronger effect = lower value 0.961 | locus YGR078C, strain PAC10, stronger effect = lower value 1.01 | locus YGR135W, strain pre9, stronger effect = lower value 0.949 | locus YGR252W, strain gcn5, stronger effect = lower value 0.987 | locus YHR013C, strain ard1, stronger effect = lower value 1.02 | locus YHR027C, strain rpn1, stronger effect = lower value 0.969 | locus YHR030C, strain SLT2, stronger effect = lower value 1.01 | locus YHR079C, strain IRE1 (second series), stronger effect = lower value 0.984 | locus YHR079C, strain IRE1, stronger effect = lower value 0.991 | locus YHR094C, strain hxt1, stronger effect = lower value 0.983 | locus YHR129C, strain ARP1, stronger effect = lower value 1 | locus YHR142W, strain chs7, stronger effect = lower value 0.995 | locus YHR200W, strain rpn10, stronger effect = lower value 1.01 | locus YIL066C, strain RNR3, stronger effect = lower value 1 | locus YIL073C, strain SPO22, stronger effect = lower value 0.974 | locus YIL125W, strain kgd1, stronger effect = lower value 1 | locus YIR030C, strain dcg1, stronger effect = lower value 1 | locus YJL092W, strain hpr5, stronger effect = lower value 0.974 | locus YJL095W, strain BCK1 (second series), stronger effect = lower value 0.962 | locus YJL095W, strain BCK1, stronger effect = lower value 1.01 and 1.02 | locus YJL115W, strain asf1, stronger effect = lower value 0.984 | locus YJL129C, strain trk1, stronger effect = lower value 0.996 | locus YJL134W, strain LCB3, stronger effect = lower value 0.999 | locus YJL154C, strain vps35, stronger effect = lower value 0.987 | locus YJL164C, strain tpk1, stronger effect = lower value 1.01 | locus YJL166W, strain qcr8, stronger effect = lower value 0.973 | locus YJL168C, strain set2, stronger effect = lower value 0.987 | locus YJL187C, strain SWE1 (second series), stronger effect = lower value 0.993 | locus YJL187C, strain SWE1, stronger effect = lower value 0.977 | locus YJR043C, strain POL32, stronger effect = lower value 1.05
